Where “and” joins values, the source holds several entries; their conditions need not be identical. Equal entries are not always repeated. The source holds several records for some structures; these can differ, active in one and inactive in another. Calls of active or inactive are those of the source. How the source made its calls: active means hit-call score of the fitted dose curve at least 0.9, where 1 is the maximum; inactive means score below 0.9.

Assay [1] is described as follows: CEETOX_H295R_TESTO: CeeTox H295R High-throughput Steroidogenesis Assay for Testosterone (TESTO) (AID 2283457). The following applies: actives raise or lower the signal. The gist of the method:
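H295R, passage ≤10, 48 h dosing; media extracted with MTBE → HPLC-MS/MS for testosterone; 7-pt standard curve sets LLOQ/ULOQ; bidirectional fit vs DMSO; MTT viability same wells.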

Read-out in assay [2]: Cyclin D1 (CCND1), CCND1 (gene 595)
The assay can be described thus: LTEA_HepaRG_CCND1: Life Technologies and Expression Analysis (LTEA) Assay for Cyclin D1 (CCND1) using HepaRG (AID 2283451).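 On AC50: differentiated human HepaRG liver cells in serum-free induction medium.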 The settings on record: mRNA level, 48 h; actives raise or lower the signal. The gist of the method:
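HepaRG plated 48 h, medium switched to serum-free induction medium, chemicals added in duplicate (top 100 uM, half-log steps, 0.5% DMSO) for 48 h, cells lysed, RNA measured by TaqMan qRT-PCR.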

Read-out in assay [3]: catalase (CAT), CAT (gene 847)
Nature of the assay: LTEA_HepaRG_CAT: Life Technologies and Expression Analysis (LTEA) Assay for catalase (CAT) using HepaRG (AID 2283452). The following applies: mRNA level, 48 h; actives raise or lower the signal. In short, it runs like this:
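Expression of CAT was quantified by TaqMan qRT-PCR with ACTB/GAPDH/POLR2A normalization after 48 h chemical exposure of HepaRG. Eight-point half-log series, top 100 uM, in 0.5% DMSO; gain or loss fitted against vehicle.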

Read-out in assay [4]: flavin-containing dimethylaniline monooxygenases 3 (FMO3), FMO3 (gene 2328)
The assay can be described thus: LTEA_HepaRG_FMO3: Life Technologies and Expression Analysis (LTEA) Assay for flavin-containing dimethylaniline monooxygenases 3 (FMO3) using HepaRG (AID 2283453).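 On AC50: differentiated human HepaRG liver cells in serum-free induction medium.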 The settings on record: mRNA level, 48 h; actives raise or lower the signal. The gist of the method: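 FMO3 transcript quantified by TaqMan qRT-PCR against three housekeeping genes after 48 h chemical exposure of HepaRG cells. Eight-point half-log series, top 100 uM, 0.5% DMSO vehicle; phenobarbital 1mM induction control; up- or down-regulation fitted.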

Read-out in assay [5]: Cytochrome P450 (CYP1A1), CYP1A1 (gene 1543)
Nature of the assay: LTEA_HepaRG_CYP1A1: Life Technologies and Expression Analysis (LTEA) Assay for Cytochrome P450 (CYP1A1) using HepaRG (AID 2283454). The following applies: mRNA level, 48 h; actives raise or lower the signal. The gist of the method:
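HepaRG, 48 h post-plating switched to serum-free induction medium; 8-pt conc-response (top 100 uM, half-log, 0.5% DMSO), duplicates, 48 h. Lysis in RLT, TaqMan qRT-PCR for CYP1A1; gain or loss vs DMSO.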

Read-out in assay [6]: CFLAR gene, CFLAR (gene 8837)
The assay can be described thus: LTEA_HepaRG_CFLAR: Life Technologies and Expression Analysis (LTEA) Assay for CFLAR gene using HepaRG (AID 2283455). The following applies: mRNA level, 48 h; actives raise or lower the signal. The gist of the method: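 Transcript level by qRT-PCR (normalized to ACTB, GAPDH and POLR2A) after 48 h chemical exposure of HepaRG cells, top concentration 100 uM with half-log steps, 0.5% DMSO vehicle, duplicates; fitted bidirectionally against DMSO baseline.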

Read-out in assay [7]: Forkhead box O1 (FOXO1), FOXO1 (gene 2308)
The assay can be described thus: LTEA_HepaRG_FOXO1: Life Technologies and Expression Analysis (LTEA) Assay for Forkhead box O1 (FOXO1) using HepaRG (AID 2283456). The following applies: mRNA level, 48 h; actives raise or lower the signal. The gist of the method: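 FOXO1 transcript quantified by qRT-PCR after 48 h chemical exposure (top 100 uM, half-log steps, 0.5% DMSO) of HepaRG cells, housekeeping-normalized (ACTB/GAPDH/POLR2A). Changes fitted in both directions relative to vehicle.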

Read-out in assay [8]: growth arrest and DNA damage 45 (GADD45A), GADD45A (gene 1647)
Nature of the assay: LTEA_HepaRG_GADD45A: Life Technologies and Expression Analysis (LTEA) Assay for growth arrest and DNA damage 45 (GADD45A) using HepaRG (AID 2283458). The settings on record: mRNA level, 48 h; actives raise or lower the signal. The gist of the method: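 GADD45A expression was measured by TaqMan qRT-PCR against three housekeeping genes (ACTB, GAPDH, POLR2A) after 48 h treatment of HepaRG cells. Eight-point half-log series up to 100 uM in 0.5% DMSO, run in duplicate.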

Read-out in assay [9]: Forkhead box O3 (FOXO3), FOXO3 (gene 2309)
Nature of the assay: LTEA_HepaRG_FOXO3: Life Technologies and Expression Analysis (LTEA) Assay for Forkhead box O3 (FOXO3) using HepaRG (AID 2283459). The settings on record: mRNA level, 48 h; actives raise or lower the signal. The gist of the method:
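FOXO3 transcript measured by qRT-PCR (normalized to ACTB, GAPDH, POLR2A) after 48 h exposure of HepaRG cells in serum-free induction medium. Duplicates, eight half-log concentrations up to 100 uM, 0.5% DMSO; gain or loss fitted against DMSO.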

Read-out in assay [10]: ABC Transporter (ABCB1), ABCB1 (gene 5243)
Nature of the assay: LTEA_HepaRG_ABCB1: Life Technologies and Expression Analysis (LTEA) Assay for ABC Transporter (ABCB1) using HepaRG (AID 2283460). The following applies: mRNA level, 48 h; actives raise or lower the signal. In short, it runs like this:
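ABCB1 transcript level measured by TaqMan qRT-PCR against three housekeeping genes after 48 h chemical exposure of differentiated HepaRG cells. Top concentration 100 uM, half-log steps, eight points, 0.5% DMSO vehicle; bidirectional fit relative to DMSO.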

Turning to `CC=CC(=O)C1=C(C)C=CCC1(C)C`, the compound was classed as inactive in assay [1].

Turning to `OCCCO`, in assay [1], the outcome was inactive.

As for `COC(=O)c1ccc(C(=O)OC)cc1`, the call in assay [2], in assay [3], in assay [4], in [6], in assay [7] and in assay [8] was inactive. In addition, the call in [9] and in [10] was inactive. In assay [5], the AC50 (as a rule, the concentration giving half of the maximal activity seen) was 65.1 µM (active).

On to `CC/C(=C(\c1ccccc1)c1ccc(OCCN(C)C)cc1)c1ccccc1`, for which the AC50 in [2] is 28.1 µM (active) and 38.6 µM (active); in assay [3], 51.7 µM (active); in [4], 27.9 µM (active) and 33.7 µM (active); in assay [5] it was 26.8 µM (active) and 68.3 µM (active); in [6], 64.9 µM (active) and 93.4 µM (active); in [7], 69.8 µM (active). Further, the AC50 was 66.8 µM (active) in assay [9]; 76.5 µM (active) and 77.8 µM (active) in [10]. For the same compound, the result in assay [3], in assay [7], in assay [8] and in assay [9] was inactive.

As for `C#C[C@]1(O)CC[C@H]2[C@@H]3CCc4cc(O)ccc4[C@H]3CC[C@@]21C`, the call in [2], in [3], in assay [4], in assay [5], in [6] and in assay [7] was inactive. Moreover, the compound was classed as inactive in assay [8], in assay [9] and in assay [10].

Consider `CC(C)(C)c1cccc(O)c1`, for which the outcome in assay [1] was inactive.

With `O=C(c1ccc(OCCN2CCCCC2)cc1)c1c(-c2ccc(O)cc2)sc2cc(O)ccc12`, the AC50 in assay [2] was 96.1 µM (active); in [3], 50 µM (active); in [4], 72.3 µM (active); in [6] it was 65.4 µM (active); in assay [7], 86 µM (active); in assay [10], 72.7 µM (active). Moreover, the outcome in assay [5], in [8] and in assay [9] was inactive.

For the compound `CC(=N[Si](C)(C)C)O[Si](C)(C)C`, the compound was called inactive in assay [1].

`C=C(C)C(N)=O`: the compound was called inactive in assay [2], in assay [3], in assay [4], in assay [6], in [7] and in assay [8]. Further, the outcome in [9] and in assay [10] was inactive. The AC50 in [5] was 50 µM (active).

With `CCCCOCCOCCO`, the result in [2], in assay [3], in assay [4], in assay [6], in [7] and in [8] was inactive. For the same compound, the call in assay [9] and in [10] was inactive. Further, in assay [5], the AC50 was 50 µM (active).

For `C[C@]12CC[C@@H]3c4ccc(O)cc4CC[C@H]3[C@@H]1CC[C@@H]2O`, the outcome in assay [2], in [3], in assay [4], in assay [6], in [7] and in [8] was inactive. The compound was classed as inactive in assay [9]. Besides, the AC50 in assay [5] is 66.1 µM (active); in [10] it was 6.57 µM (active).
